Source: PubChem BioAssay AID1159580 (chemical genetic matrix, 2015)
About 2,000 (36%) of roughly 5,500 compounds were called active. About 18% were inconclusive and are not listed. Cut-off read from the data, not from the text of the source: active = normalized growth mostly below about 0.91 (no sharp cut-off); inconclusive = no clear call, values can overlap the other calls; inactive = mostly above about 0.92. Some of the results follow.

Assay: chemical genetic growth profiling, strain panel (AID 1159580);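 note: tested at 20 µM; growth read once vehicle control cultures reached saturation at 30 °C; 1 = growth at the plate median or of vehicle wells; lower values mean less growth of the strain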
Settings: S. cerevisiae deletion strains, growth OD

Measured: normalized growth

COc1ccc(-c2coc3cc(O)ccc3c2=O)c(OC)c1
inactive: locus YAL013W, strain DEP1, hits give low values 1.01 | locus YAL021C, strain ccr4, hits give low values 0.995 | locus YAL026C, strain drs2, hits give low values 1.01 | locus YAL030W, strain snc1, hits give low values 1 | locus YBL061C, strain skt5, hits give low values 0.996 | locus YBR009C, strain hhf1, hits give low values 1.01 | locus YBR021W, strain FUR4, hits give low values 0.887 | locus YBR023C, strain chs3, hits give low values 1.01 | locus YBR171W, strain sec66, hits give low values 1.01 | locus YBR229C, strain ROT2, hits give low values 1 | locus YBR231C, strain swc5, hits give low values 0.982 | locus YBR279W, strain paf1, hits give low values 1.01 | locus YCL011C, strain gbp2, hits give low values 1.03 | locus YCL016C, strain dcc1, hits give low values 1.01 | locus YCL029C, strain bik1, hits give low values 1.01 | locus YCL069W, strain vba3, hits give low values 1.01 | locus YCR088W, strain abp1, hits give low values 1 | locus YDL005C, strain med2, hits give low values 1 | locus YDL035C, strain GPR1, hits give low values 1 | locus YDL040C, strain nat1, hits give low values 1 | locus YDL074C, strain BRE1, hits give low values 1.02 | locus YDL101C, strain DUN1, hits give low values 1 | locus YDL185W, strain tfp1, hits give low values 0.994 | locus YDL192W, strain arf1, hits give low values 0.99 | locus YDR001C, strain nth1, hits give low values 1 | locus YDR069C, strain doa4, hits give low values 0.982 | locus YDR101C, strain arx1, hits give low values 0.982 | locus YDR137W, strain rgp1, hits give low values 0.995 | locus YDR159W, strain sac3, hits give low values 0.976 | locus YDR162C, strain NBP2, hits give low values 0.937 | locus YDR195W, strain ref2 0.974 | locus YDR297W, strain sur2, hits give low values 0.995 | locus YDR318W, strain mcm21, hits give low values 1 | locus YDR334W, strain swr1, hits give low values 0.994 | locus YDR335W, strain msn5, hits give low values 1.02 | locus YDR388W, hits give low values 1 | locus YDR392W, strain spt3, hits give low values 0.951 | locus YDR502C, strain sam2, hits give low values 1 | locus YEL003W, strain gim4, hits give low values 0.985 | locus YEL037C, strain rad23, hits give low values 1.01 | locus YEL061C, strain CIN8 (second series), hits give low values 1 | locus YEL061C, strain CIN8, hits give low values 1 | locus YER015W, strain faa2, hits give low values 1.02 | locus YER016W, strain bim1, hits give low values 0.999 | locus YER110C, hits give low values 1.03 | locus YER111C, strain swi4, hits give low values 0.999 | locus YER155C, strain BEM2 (second series), hits give low values 0.977 | locus YER155C, strain BEM2, hits give low values 1.01 | locus YER167W, strain BCK2, hits give low values 1.01 | locus YFR010W, strain ubp6, hits give low values 0.984 | locus YGL078C, strain dbp3, hits give low values 0.988 | locus YGL086W, strain mad1, hits give low values 0.991 | locus YGL167C, strain pmr1, hits give low values 1.01 | locus YGL173C, strain kem1, hits give low values 0.997 | locus YGL227W, strain vid30, hits give low values 0.992 | locus YGL240W, strain doc1, hits give low values 0.972 | locus YGL248W, strain PDE1, hits give low values 1 | locus YGL253W, strain hxk2, hits give low values 0.981 | locus YGR135W, strain pre9, hits give low values 0.993 | locus YGR229C, strain SMI1, hits give low values 0.97 | locus YGR252W, strain gcn5, hits give low values 1.01 | locus YHR013C, strain ard1, hits give low values 1.01 | locus YHR027C, strain rpn1, hits give low values 1 | locus YHR030C, strain SLT2, hits give low values 1.01 | locus YHR079C, strain IRE1 (second series), hits give low values 1.01 | locus YHR094C, strain hxt1, hits give low values 0.995 | locus YHR129C, strain ARP1, hits give low values 1.02 | locus YHR142W, strain chs7, hits give low values 0.999 | locus YHR200W, strain rpn10, hits give low values 1 | locus YIL066C, strain RNR3, hits give low values 0.994 | locus YIL073C, strain SPO22, hits give low values 1.02 | locus YIL125W, strain kgd1, hits give low values 0.996 | locus YIR030C, strain dcg1, hits give low values 0.999 | locus YJL092W, strain hpr5, hits give low values 1 | locus YJL095W, strain BCK1 (second series), hits give low values 1 | locus YJL095W, strain BCK1, hits give low values 0.976 | locus YJL115W, strain asf1, hits give low values 1.01 | locus YJL129C, strain trk1, hits give low values 1.03 | locus YJL134W, strain LCB3, hits give low values 1.01 | locus YJL154C, strain vps35, hits give low values 1 | locus YJL164C, strain tpk1, hits give low values 1.01 | locus YJL166W, strain qcr8, hits give low values 0.995 | locus YJL168C, strain set2, hits give low values 1.02 | locus YJL187C, strain SWE1 (second series), hits give low values 0.998 | locus YJL187C, strain SWE1, hits give low values 1.02 | locus YJR043C, strain POL32, hits give low values 0.999 | locus YJR075W, strain HOC1, hits give low values 0.994 | locus YKL009W, strain mrt4, hits give low values 1.04 | locus YKL068W, hits give low values 1.01 | locus YKL085W, strain MDH1 (second series), hits give low values 0.996 | locus YKL085W, strain MDH1, hits give low values 0.996 | locus YKL160W, strain elf1, hits give low values 1.02 | locus YKL190W, strain CNB1, hits give low values 1 | locus YKR001C, strain vps1, hits give low values 0.973 | locus YKR026C, strain gcn3, hits give low values 1 | locus YKR091W, strain srl3, hits give low values 1.01 | locus YLL001W, strain dnm1, hits give low values 0.963 | locus YLL026W, hits give low values 1 | locus YLL041C, strain sdh2, hits give low values 1.01 | locus YLR027C, strain aat2, hits give low values 1.01 | locus YLR039C, strain RIC1, hits give low values 0.976 | locus YLR058C, strain SHM2, hits give low values 1.01 | locus YLR102C, strain apc9, hits give low values 1 | locus YLR221C, strain rsa3, hits give low values 1 | locus YLR258W, strain gsy2, hits give low values 1.01 | locus YLR262C, strain YPT6 (second series), hits give low values 0.995 | locus YLR262C, strain YPT6, hits give low values 0.989 | locus YLR268W, strain sec22, hits give low values 0.991 | locus YLR320W, strain mms22, hits give low values 1 | locus YLR330W, strain CHS5, hits give low values 1.02 | locus YLR342W, strain FKS1 (second series), hits give low values 1.03 | locus YLR342W, strain FKS1, hits give low values 1.02 | locus YLR357W, strain rsc2, hits give low values 0.98 | locus YLR370C, strain arc18, hits give low values 1 | locus YLR371W, strain rom2, hits give low values 0.998 | locus YLR384C, strain iki3, hits give low values 0.998 | locus YLR418C, strain cdc73, hits give low values 0.971 | locus YML016C, strain PPZ1, hits give low values 1 | locus YML032C, strain rad52, hits give low values 1.01 | locus YML120C, strain ndi1, hits give low values 1.02 | locus YML124C, strain tub3, hits give low values 1 | locus YMR058W, strain fet3, hits give low values 1 | locus YMR078C, strain ctf18, hits give low values 1.01 | locus YMR125W, strain sto1, hits give low values 1.01 | locus YMR129W, hits give low values 1.01 | locus YMR205C, strain PFK2, hits give low values 1.01 | locus YMR223W, strain ubp8, hits give low values 1.01 | locus YMR231W, strain pep5, hits give low values 1.01 | locus YMR307W, strain GAS1, hits give low values 0.901 | locus YNL067W, strain RPL9B, hits give low values 0.984 | locus YNL071W, strain lat1, hits give low values 1.01 | locus YNL128W, strain TEP1, hits give low values 1 | locus YNL209W, strain ssb2, hits give low values 1.01 | locus YNL233W, strain BNI4, hits give low values 0.993 | locus YNL248C, strain rpa49, hits give low values 1 | locus YNL250W, strain rad50, hits give low values 1.01 | locus YNL271C, strain bni1, hits give low values 0.992 | locus YNL298W, strain CLA4, hits give low values 1.01 | locus YNL307C, strain MCK1, hits give low values 1.01 | locus YNL322C, strain KRE1 (second series), hits give low values 1.01 | locus YNR049C, strain mso1, hits give low values 1.01 | locus YNR052C, strain pop2, hits give low values 1.01 | locus YOL012C, strain htz1 0.93 | locus YOL147C, strain pex11, hits give low values 0.998 | locus YOR001W, strain rrp6, hits give low values 0.998 | locus YOR061W, strain CKA2, hits give low values 1 | locus YOR069W, strain VPS5, hits give low values 1.01 | locus YOR070C, strain gyp1, hits give low values 1.01 | locus YOR080W, strain dia2, hits give low values 1 | locus YOR083W, strain WHI5, hits give low values 1.02 | locus YOR106W, strain vam3, hits give low values 1.03 | locus YOR136W, strain idh2, hits give low values 0.997 | locus YOR144C, strain elg1, hits give low values 0.988 | locus YOR184W, strain ser1, hits give low values 0.952 | locus YOR265W, strain rbl2, hits give low values 1.01 | locus YOR270C, strain vph1, hits give low values 0.959 | locus YOR290C, strain snf2, hits give low values 1.02 | locus YOR316C, strain cot1, hits give low values 1.01 | locus YPL051W, strain arl3, hits give low values 1.01 | locus YPL055C, strain LGE1, hits give low values 0.971 | locus YPL078C, strain atp4, hits give low values 1.03 | locus YPL106C, strain sse1, hits give low values 1.01 | locus YPL240C, strain hsp82, hits give low values 1.01 | locus YPL241C, strain CIN2, hits give low values 0.992 | locus YPR119W, strain clb2, hits give low values 1.01 | locus YPR141C, strain kar3, hits give low values 1 | locus YPR163C, strain tif3, hits give low values 0.999 | locus YPR167C, strain met16, hits give low values 1.01 | strain wtn01, hits give low values 1.01
